The source of these data is PubChem BioAssay (NCATS).

Records with an inconclusive call do not appear. Entries that show only a call come without a potency. Activity calls are given as the source filed them. The call rests on the fitted dose curve; in most records, active means well fitted inhibition curve with a large enough effect; inconclusive means small, poorly fitted or top-dose-only effect; inactive means flat fitted curve, though single readings scatter.
Potency means the concentration at half of the fitted maximal effect.

In this test the test system is AS120. The test is described as follows: qHTS profiling for inhibitors of Plasmodium falciparum proliferation (AID 504749). Further: nearly all actives have a fitted effect of over 60% in size. The following applies: P. falciparum in erythrocytes, SYBR Green DNA, 72 h; series mostly up to 28.7 µM. Put shortly: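 SYBR Green fluorescence (ex 485 nm, em 535 nm) reports parasite DNA after 72 h compound exposure of infected red cells at 0.3% parasitemia, 2.5% hematocrit; signal normalized to 0.29 uM artemisinin and vehicle wells.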
With `COc1c(C)c2c(c(O)c1CC=C(C)CCC(=O)OCCN1CCOCC1)C(=O)OC2`, the Potency is 7.94 µM (active).
Take `CN1CC(=O)N2C(Cc3c([nH]c4ccccc34)[C@H]2c2ccc3c(c2)OCO3)C1=O` (some centres undefined): the Potency entry is “inactive”.
Regarding `CC(C)CN(C[C@@H](O)[C@H](Cc1ccccc1)NC(=O)O[C@H]1CO[C@H]2OCC[C@H]21)S(=O)(=O)c1ccc(N)cc1`, the Potency result was “inactive”.
As for `O=C1C(CCC(O)c2ccc(F)cc2)C(c2ccc(O)cc2)N1c1ccc(F)cc1` (centres undefined), the Potency result is “inactive”.
